Unmarked numbers belong to inactive results.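 The calls were made as follows: active = MAPPIT score above the 99th percentile of random reference set scores in the same batch; inactive = at or below it.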
How the values were obtained:
Experiment in all cases: MAPPIT interaction score (arbitrary units); higher = stronger binary interaction signal, active = hit call of the paper
[1] = biological target: Sod3
[2] = biological target: Sid; conditions: MAPPIT configuration: N-N; pair source set: Curagen_high_conf
[3] = biological target: Xbp1; conditions: MAPPIT configuration: N-N; pair source set: Curagen_low_conf
[4] = biological target: SelR; conditions: MAPPIT configuration: N-N; pair source set: Curagen_high_conf
[5] = biological target: SmydA-8; conditions: MAPPIT configuration: N-N; pair source set: screen_2
[6] = biological target: Sfp84E; conditions: pair source set: RRS
[7] = biological target: alc; conditions: MAPPIT configuration: N-N; pair source set: Lit-BS-16
[8] = biological target: robl62A; conditions: MAPPIT configuration: N-N; pair source set: RRS
[9] = biological target: Sirt2; conditions: MAPPIT configuration: N-N; pair source set: Finley_Y2H
[10] = biological target: Smn; conditions: MAPPIT configuration: N-C; pair source set: Lit-BM-16
[11] = biological target: Snap29; conditions: MAPPIT configuration: N-C; pair source set: Lit-BM-16
[12] = biological target: Shmt; conditions: MAPPIT configuration: N-N; pair source set: Curagen_high_conf
[13] = biological target: Slh; conditions: MAPPIT configuration: N-N; pair source set: Finley_Y2H
[14] = biological target: Ssrp; conditions: MAPPIT configuration: N-C; pair source set: Lit-BM-16
[15] = biological target: Snapin; conditions: MAPPIT configuration: N-N; pair source set: Lit-BM-16
[16] = biological target: Sms; conditions: MAPPIT configuration: N-N; pair source set: Finley_Y2H
[17] = biological target: Six4; conditions: MAPPIT configuration: N-N; pair source set: Lit-BS-16
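Also: HEK293T cells with Epo stimulation, STAT-responsive firefly luciferase reporter, fold induction versus unstimulated cells divided by the larger fold induction of two negative controls lacking either bait or prey.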

B1: noc (protein)
chain: MVVLEGGGGVVTIGNNQYLQPDYLAPLPTTMDAKKSPLALLAQTCSQIGADSSAVKPLLAMDKNKTKPGACSSSSNSSSSSGSAEISAAKSPSGQAKSPKSSTPISSTATSASLSNTSTGEIKLAFKPYETNVLSHQNQNSFKSSSSLDAEPTRPSSKNSSSAQERVPSRSKSNATPTDGGKAEISAHDSSSSRKTVSPSGSSQRGASPIVRSGMEVLNNANGTAQHPKEMSSMAAAAAAAAAAYKAAGPYGLNPLSALCCPPGMEQHANPAFRPPFAGGFSHHHAAMLAVAANGGYPGGAPGGGPAGQPNPYISYQRIKTPAGGEAIVPVCKDPYCQGCPYSAHTQQMLMGAPCPAGCTQCEHQKYGLAMASAAGLPPAHPYSQAAAAAAANAAAARSAPYVCSWVVGDAYCGKRFQTSDELFSHLRTHTGNLSDPAAAAAALAQSQAQSLLGTLFPPSALRAGYPTPPLSPMSAAAAAARYHPYAKPPPGALAGGPSPFGAAGAFNPAAAAAAAALGPYYSPYAMYGQRMGAAHQ
MAPPIT interaction score ([1]; MAPPIT configuration: N-N, pair source set: Lit-BS-16): 0.758

B2: Pep (protein)
chain: MVSVKVNGNPQNRLVNNAKVNGNMAFRGNQNRNRNFGGGNNNYGGPMGANRMGGMNMSPWESQNPGGGQFGNNMRQGGGQMNAQAINLANNLLNNLFRNQNPPSLLDLPRGGGGMGNRNQRGGPMVSRGGGAGNRLNNRRGQGGGFQNRGATGSGPKPPPKQGGGGIRKQNAFDRAKKLLAKNANQNKKKEPTPGEKKIESPTKESPYASVPNDMFYCHLCKKHMWDANSFENHIKGRTHLMMREGIEESYRLKANMIRQEAKIAEQLKSIEFDRLKRMGKSKQRQLDYCTMCDLNFHGHISTHRKSEGHLQLKKFLHPKCIECNKEFATRIDYDTHLLSAEHLKKAAENNTKVGERKRQTLPISTEEEETRDLRLPQKRKKKPVKKEGEAADGEAKKEGAGDGEGAEGDEAEGEEAKEGEEAADETKEGDELNESQEEEEVALPVDPEDCILDFNDGDEIPSEVDTRLPKYNWQRAVGPGLISKLECYECSVCSKFFDTEVTAEIHSRTATHHRNFLKFINEKSSDTKIAQKRAAAALEENERKKRKVEEAEAPAAEGAAEETTEGAEGELYDPSEATGDDEDVEMVDDNAEGEGEGEGDEEAEAEVEEDGAGQDNGEEEMEAQEEEGQEGEQEPEPEPAPVQTPAPAEPAPPAKTPAKTPTKAAAPAAVASPAAAATSADASPSPAKKATPARAAAGAKATPQRQRARGRYNRY
MAPPIT interaction score [2]: -0.865
MAPPIT interaction score [3]: -0.182

B3: CG11899 (protein)
chain: MVINFAAGPAKLPEEVLKEVQENLVNCNGSGISVMEMSHRSSNYAKIHDATISDLRELLNVPSNYKILLMQGGGTGQFAAVALNLIGKTGTADYVITGSWSAKAAKEAAQYGTVNAVLPKLAKYTTVPRQETWKLDPNASYVYYCDNETVEGVEFDFVPEVPAGVPLVADMSSNFLSRPFDVSKFGVIYAGAQKNIGPAGTTVIIVRDDLIGKHLKITPSILNFEQMDKNNSLLNTPPTFGIYVMGLVFKWIKRNGGVAGMAKLAAAKSKLIYDTINQSNGFYYCPVDVNVRSRMNVPFRIGSASGDDALEKEFLSKAEAEGMIQLKGHRSVGGIRASLYNAVTLAETQQLANLMLAFYKNNKN
MAPPIT interaction score [4]: 0.998

B4: Hsp67Bc (protein)
chain: MPDIPFVLNLDSPDSMYYGHDMFPNRMYRRLHSRQHHDLDLHTLGLIARMGAHAHHLVANKRNGELAALSRGGASNKQGNFEVHLDVGLFQPGELTVKLVNECIVVEGKHEEREDDHGHVSRHFVRRYPLPKEFDSDAIVSTLSEDGVLNITVPPLVSKEELKERIIPIKHVGPSDLFQNGNGHKEAGPAASASEPEAK
MAPPIT interaction score [5]: -0.475

B5: Adi1 (protein)
chain: MVQVWYMDTEETDQRLEHHRNPPAYLELDDLYQKTGVEYFKINADEYQSDNTLTELRAKRGYTYDDEITCSEKCLPDYANKLKAFFTEHLHTDEEIRLILEGSGYFDVRDNEDNWLRIKVVKGDLIIIPAGIYHRFTLDTNNFIRTRRYFVGEPVWAPHNRPADEMDCRKSYIKHQSENFVQFNKV
MAPPIT interaction score ([6]; MAPPIT configuration: N-C): 0.249
MAPPIT interaction score ([6]; MAPPIT configuration: N-N): 0.123
MAPPIT interaction score [7]: 0.0614
MAPPIT interaction score [8]: 2.17

B6: Pgam5 (protein)
chain: MRKLTSFVCGTGAGLAAYYLQRLRDPQTVVQNSWTHSDKPVDPWALWDTNWDCREPRALVRPLRNSQPEEENRYNAELEKAKAKKARHIILVRHGEYLDVGDSDDTHHLTERGRKQAEFTGKRLCELGIKWDKVVASTMVRAQETSDIILKQIDFEKEKVVNCAFLREGAPIPPQPPVGHWKPEASQFLRDGSRIEAGFRRYFHRAYPDQEKESYTLIVGHGNVIRYFVCRALQFPAEGWLRININHASITWLTISPSGNVSIKYLGDSGFMPAELLTNRIPRDVKNVV
MAPPIT interaction score [9]: 0.996

B7: Drs (protein)
chain: MMQIKYLFALFAVLMLVVLGANEADADCLSGRYKGPCAVWDNETCRRVCKEEGRSSGHCSPSLKCWCEGC
MAPPIT interaction score ([1]; MAPPIT configuration: N-C, pair source set: screen_4): 1.45

B8: Gem2 (protein)
chain: MQHEPEDQTFQLQALEICEPDSSFDPQKPPESGEEYLMHMFYERKRCPAVVTKRSSKIRNNTGNTTLEMLDNPELPPFKCLLPTPEWRDEQVKSFQAARSQVLVLRKELANNNYDQSGEPPLTSDQEKWKEFCRNQQPLLSTLLHLTQNDLELLLEMLSKWLQDPNTTVDLLHDVWLARWLYATLVCLHLPLEPHVFSTLRYIARTCIHLRNQLKEDEVQRAAPYNLLLTLTVQVFAQNDFKDYI
MAPPIT interaction score [10]: 2.73

B9: Syx4 (protein)
chain: MGKDRLPELLQRSLSTNSSNSSSNGSLLLNVYSGTTEFIIGNTGGNNNSYSVVSQNSHSCSNNNSSTEPKDRSSSKMTQYGSNVDDILNPYTEIRQQLAQIAANLETMNRMAQTVNLRTFNENEMDELHNKNLRLGNQLMTRFNDFKANLPAENDYSLEARMKRTLFYGLHQTFINLWHKNELFLQNYETKVKKNLRLHTKIINSEASEQEIELLIENKTTKLFVDNFLQETEKERQTLREMMDRFNELRRLEKSIEEVHALFMRIQTLVMEQSEVIQRVEFHAQQATLHVDKGADELDQAEQHQKKARKKKIMLIVILAAVLLVLLLVGIYL
MAPPIT interaction score [11]: 3.12

B10: Pka-R2 (protein)
chain: MSSDSSRRIQVPEELKEVLLQFSISFLVEQPPDVIDYAVEYFTKLQSERPSVSHTDQSTDDQLSVNSQDADAEPPVMASSRRKSVFAEAYDPEADDDDDGATAVFPKTDEQRARLVESVKNVLLFRSLEKEQMNQVLDAMFERKVQPGDFIIRQGDDGDNFYVIESGVYKVYINDKHINTYNHTGLFGELALLYNMPRAATVQAETSGLLWAMDRQTFRRILLKSAFRKRKMYEELLNSVPMLKALQNYERMNLADALVSKSYDNGERIIKQGDAADGMYFIEEGTVSVRMDQDDAEVEISQLGKGQYFGELALVTHRPRAASVYATGGVVKLAFLDVKAFERLLGPCMDIMKRNIDDYESQLVKIFGSKNNITDTR
MAPPIT interaction score [12]: 0.452

B11: rux (protein)
chain: MSAPEEHKETPLEVIHEFINGVDDGTIRRDLGEDCILSFYSRNVRGAKAITGFLRNQLTMRYKHEGFEEAAQIEWGDELLLKARFGRSFDSERRRIYEEKERTGTTLHVRPESDDEEVNEKFSSTLITPPRPSSYNLNSLKYVEACGLLNKRNEHIYGGLDMGESCAVHLTLGYRSTFLPGGQVSGFEICLAVYDRGLTSLKRSTLIPPLCSISFARRASARCNPTTDDEEDTEEDSTPPTARRCVRRTLFTEENTQKEEDADFIPVVEQEQPAPQEQPAPQQAEETGEVVIPVDISTALKTTNFSSCTPRKRQQATNGNEVVRKRATGPRRMRF
MAPPIT interaction score [13]: -0.123

B12: dre4 (protein)
chain: MSSFVLDKEAFVRRVKRLYTEWRAPSIGHDDALRNLDCIMSIVGVEEDVMYSKSMALQLWLLGYELTDTISVFCSDAVYFLTSKKKIEFLKQTQNITEEGFPEINLLVRDRTDKDQGNFEKLIKALQNSKKGKRLGVFAKDAYPGEFSEAWKKSLTASKFEHVDISTIIAYLMCPKDESEINNIRKASLVSMDIFNKYLKDEIMDIIDSDRKVKHNKLSDGCEAAIGEKKYTSGLDPRLLDMAYPPIIQSGGAYSLKFSAVADKNPLHFGVIVCSLGARYKSYCSNISRTFLVNPTEAMQENYTFLVSVQEEILKLLVPGTKLCDVYEKTLDFVKKEKPSMVDNLPKSFGFAMGLEFRENSIVIGPKCQALLKKNMVFNLHVGISNLTNPEATDKEGKNYALFIGDTVLVGEQSPASVMTPSKKKIKNVGIFIKDDSDEEDVDDKKTAKEDQGTEILGRSKRNAVLESKLRNEINTEEKRKEHQRELAQQLNERAKDRLARQGNSKEVEKVRKNTVSYKSISQMPREPEVKELKLYVDKKYETVIMPVFGIQVPFHISTIKNISQSVEGEYTYLRINFFHPGATMGRNEGGLYPQPEATFVKEVTYRSSNVKEHGEVGAPSANLNNAFRLIKEVQKRFKTREAEEREKEDLVKQDTLILSQNKGNPKLKDLYIRPNIVTKRMTGSLEAHSNGFRYISVRGDKVDILYNNIKSAFFQPCDGEMIILLHFHLKYAIMFGKKKHVDVQFYTEVGEITTDLGKHQHMHDRDDLAAEQAERELRHKLKTAFKSFCEKVETMTKSVVEFDTPFRELGFPGAPFRSTVTLQPTSGSLVNLTEWPPFVITLDDVELVHFERVQFHLRNFDMIFVFKEYNKKVAMVNAIPMNMLDHVKEWLNSCDIRYSEGVQSLNWQKIMKTITDDPEGFFEQGGWTFLDPESGSEGENETAESEEDEAYNPTDAESDEESDEDSEYSEASEDSEESDEDLGSDEESGKDWSDLEREAAEEDRNHDYAADDKPRNGKFDSKKHGKSSKHSPSKSSKDKYNSRDKHHSSSSSGNKSSSKDKDRKRSRDDSRDNGHKSKKSRH
MAPPIT interaction score [14]: 0.759

B13: Dysb (protein)
chain: MFGNLKKKLSSAIQEGLVISENLQQQYRQRVSSGNSGSSQASGITTPISPLGLNESLSSSRSSSLSLSAPFQLTDGVPSHLNVAAGCSLLAKYEDDWQQIHGANEKNAEKAAQIANQISGIQDQASHQHRIMSELNSSLAGIPTLIAQLQNSSQVLNSLEEMGKQLEIELEKLEDLREECELQEFILEQQFQLSRHKQKKLNELEQYRQQIAQKHQSKIKDQEQTLLKLQRERQAVFDDAFREDMEEYKQRGQLTKIQTTSNKLALEEVVLEANEVETKDALEQFLNG
MAPPIT interaction score [15]: 3.8 (active)

B14: shv (protein)
chain: MQLIKCLVIIQLSLLLVEESFAGRDFYKILNVKKNANTNEVKKAYRRLAKELHPDKNKDDPDASTKFQDLGAAYEVLSNPDKRKTYDRCGEECLKKEGMMDHGGDPFSSFFGDFGFHFGGDGQQQDAPRGADIVMDLYVSLEELYSGNFVEIVRNKPVTKPASGTRKCNCRQEMVTRNLGPGRFQMIQQTVCDECPNVKLVNEERTLEIEVEQGMVDGQETRFVAEGEPHIDGEPGDLIVRVQQMPHPRFLRKNDDLYTNVTISLQDALVGFSMEIKHLDGHLVPVTREKVTWPGARIRKKGEGMPNFENNNLTGNLYITFDVEFPKKDLTEEDKEALKKILDQSSINRIYNGL
MAPPIT interaction score ([1]; MAPPIT configuration: N-N, pair source set: Curagen_high_conf): 0.367

B15: l(2)34Fc (protein)
chain: MFRLLVLAACLAISVHAYSDGAPKAACRDLTPQHGAKLQVTKPPYSISGPSHVRSDQKLTLTLGGDEFLGFMIQARDGQNRVVGQFQVVDSVHSQTLDCSGKDDTITHLSAQKGKPLTGITFDWIPPAGYKGNVKFMATVVQTGFVYWVGRVTKDIDVE
MAPPIT interaction score [16]: 0.335

B16: CG30031 (protein)
chain: MLKFVILLSAVACALGGTVPEGLLPQLDGRIVGGSATTISSFPWQISLQRSGSHSCGGSIYSSNVIVTAAHCLQSVSASVLQIRAGSSYWSSGGVTFSVSSFKNHEGYNANTMVNDIAIIKINGALTFSSTIKAIGLASSNPANGAAASVSGWGTLSYGSSSIPSQLQYVNVNIVSQSQCASSTYGYGSQIRSTMICAAASGKDACQGDSGGPLVSGGVLVGVVSWGYGCAYSNYPGVYADVAALRSWVISNA
MAPPIT interaction score [17]: -0.185
